Screening data: PubChem, National Center for Advancing Translational Sciences (NCATS)
Most compounds without a hit are left out; they make up all but 21% or so of the library.
HCV inhibitor: blocks hepatitis C virus. Huh7.5.1 HCVcc-Cre infection, luciferase reporter, 44 h. Potency, µM (top dose mostly 41.8 µM), for the others: at the highest dose activity change, negative = inhibition, most hits filed as inhibitors. 340,000 compounds, 3.4% hits. AID 651820; note: potency is the fitted concentration of half-maximal effect; % is set by controls: 0 for no effect and ±100 for the full control effect
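After 44 h co-culture of compound, cells and HCVcc-Cre (~0.5 moi), substrate is added for 15 min at room temperature and luciferase measured over 15 sec. Cells were seeded at 1,000/well and pre-cultured 4 h.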
CHX counter: counter-screen for Shiga toxin inhibitors: cycloheximide protein synthesis inhibition. cell reporter, cycloheximide protein synthesis inhibition counterscreen. max response, %. 300,000 compounds, 12% hits. AID 2314; in the data active = max response mostly above about 13%, no sharp cut-off; inactive = mostly below about 14%; note: read at 38.3 µM for the half of the compounds with a filed dose; 0% is about no effect
Pf growth 48h: inhibits P. falciparum growth in the first generation, 48 h; P. falciparum luciferase growth in erythrocytes, 48 h; Potency, µM (titrated, usually from 28.7 µM), for the others: top-dose activity change, negative = inhibition, usual class: inhibitors; 310,000 compounds, 5.9% hits; note: potency is the fitted concentration of half-maximal effect; % is set by controls: 0 for no effect and ±100 for the full control effect
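Luminescence readout; reporter = integrated firefly luciferase in P. falciparum. RBC culture at 2% hematocrit, 0.1% parasitemia final, 37 C/5% CO2; decreased signal taken as growth inhibition.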
Shiga toxin inh: blocks Shiga toxin action in Vero cells; Vero cells, Shiga toxin protein synthesis inhibition reporter; inhibition, % at 38.7 µM; 290,000 compounds, 9.2% hits; AID 2315; in the data active = inhibition mostly above about 28%, no sharp cut-off; inactive = mostly below about 43%; note: 0% is about no effect
HCMV antiviral: blocks human cytomegalovirus replication | 410,000 compounds, 4.5% hits | activity change, negative = inhibition, % at 57.5 µM | AID 1259415 | HFF cells, HCMV-luciferase reporter, 72 h; active compounds read low; in the data active = activity change below about -60%; inconclusive = no clear call, values can overlap the other calls; inactive = above about -39%; note: % is set by controls: 0 for no effect and ±100 for the full control effect
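Human foreskin fibroblasts infected with luciferase-reporter HCMV at MOI 1 PFU/cell, compounds at two doses. Luciferase measured 72 h post infection; normalized to buffer-only basal and Salinomycin (10uM) controls.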
Pf growth 96h: inhibits malaria parasite growth, 96 h | 320,000 compounds, 6.9% hits | P. falciparum luciferase reporter growth, 96 h | Potency, µM (titrated, usually from 28.7 µM), inactives show at the highest dose activity change, negative = inhibition, most hits filed as inhibitors; note: potency is the fitted concentration of half-maximal effect; % is set by controls: 0 for no effect and ±100 for the full control effect
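Parasite growth measured via integrated firefly luciferase reporter in P. falciparum. Infected erythrocytes at 2% hematocrit, 0.05% parasitemia final were treated 96 hours at 37 C under 5% CO2, and luminescence was read.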
Numbers without * were called inactive; i = inactive; ? = inconclusive; · = no result given; ! = repeats disagree; [ ] = remark or other dose. Unless noted, calls come from the whole dose curve; as a rule, active = well fitted inhibition curve with a large enough effect; inconclusive = small, poorly fitted or top-dose-only effect, or another doubt; inactive = no such curve, though single readings can be large or run the other way.

SMILES | HCV inhibitor | CHX counter | Pf growth 48h | Shiga toxin inh | HCMV antiviral | Pf growth 96h
COc1ccc(N2CCN(C(=O)c3ccc(CS(=O)(=O)c4ccccc4C)o3)CC2)cc1 | ? | 0 | 13% | -5 | 2 | 10µM*
CCOC(=O)C1=C(CN2CCN(C(=O)c3ccco3)CC2)NC(=O)NC1c1ccc(Cl)cc1 (stereo not drawn) | -16% | 7 | 3.7µM* | -16 | ? | ?
COc1ccc(-c2nc(NC(=O)c3c(C)noc3C)sc2C)cc1 | ? | · | ? | · | -61* | -23%
Cc1cc(NCCCN2CCOCC2)n2nc(C)c(-c3ccccc3)c2n1 | -26% | -1 | ? | 21 | 44 | ?
CCOc1ccc(-c2nc(CSCC(=O)NCCc3ccc(OCC)c(OCC)c3)c(C)o2)cc1 | · | · | · | · | -30 | ·
CN(C)CCCO[C@@H]1[C@H]2OC(C)(C)O[C@H]2O[C@@H]1[C@H](O)CO | 13% | · | 2% | · | 26 | ?
C[C@@]12C(=O)Nc3ccc(Cl)cc3C(=O)N1[C@H]1c3cc(Br)ccc3OC[C@@H]1[C@@H]2c1ccccc1 | ? | · | · | · | -34 | ·
COc1ccc2cc(C(=O)OC(C)C)sc(=O)c2c1OC | ? | 14* | -18% | 30* | 45 | 33%
CCOc1ccccc1NC(=O)c1nn(-c2ccc(OC)cc2)c(=O)c2c1c1ccccc1n2C | · | · | · | · | 2 | ·
COc1ccc(NC(=O)Cn2c(=O)n(Cc3nc(-c4ccccc4)no3)c(=O)c3cc4c(cc32)OCO4)cc1Cl | · | · | · | · | 8 | ·
Cc1ccccc1NC(=O)CSc1nc(=O)n(CCN2CCOCC2)c2c1CCCC2 | ? | · | ? | · | -10 | -34%
COc1ccccc1NC(=O)C(=O)/C=C(\O)c1ccccc1 | -12% | 48* | 106% | 64* | 52 | 78%
CSc1ncnc2c1ncn2CCCNCc1ccc2c(c1)OCO2 | · | · | · | · | -12 | ·
Nc1cc(=O)nc(SCC(=O)Nc2ccc(F)cc2)n1-c1cccc(Cl)c1 | · | · | · | · | 17 | ·
O=C(CCCc1ccccc1)NCCC1=CCCCC1 | 9% | 27* | 37% | 20 | -20 | 108%
COc1cccc(C(=O)c2cn(CC(=O)Nc3cccc(C)c3C)c3nc(C)ccc3c2=O)c1 | · | · | · | · | -5 | ·
CC(=O)c1ccc(-c2ccc(C(=O)N3CCCc4ccccc43)o2)cc1 | ? | 27* | -26% | 142 | ? | -11%
Cc1ccc(C(=O)Nc2cc3c(cc2C)n(C)c(=O)c(=O)n3C)cc1 | · | · | · | · | -33 | ·
Cc1ccc(NC(=O)COC(=O)CN2C(=O)COc3ccccc32)cc1 | 10% | 6 | · | -9 | 26 | 10%
Cc1c(Cl)cccc1NC(=O)Cn1c(=O)n(Cc2ccco2)c(=O)c2sc3ccccc3c21 | · | · | · | · | 21 | ·
Cc1c(C(=O)NCc2ccccc2F)oc2ccccc12 | -5% | -4 | 24% | -13 | ? | ?
CN(CC(=O)Nc1cccc(F)c1)C(=O)c1cccnc1Sc1ccc(Cl)cc1 | -20% | · | ? | · | -12 | -2%
CCCN(CCC)S(=O)(=O)c1ccc(NC(=O)c2cc(C(=O)OC)cc([N+](=O)[O-])c2)cc1 | ? | -3 | ? | -11 | ? | 1.9µM*
COc1ccc(-c2ccc3c(c2)C2CC3CCN2Cc2ccc(OC(F)(F)F)cc2)cc1 (stereo not drawn) | 5%[8.37 µM] | · | · | · | -27 | ·
CN(C)c1ccc(NC(=O)c2cccc(N3C(=O)C4C5C=CC(C5)C4C3=O)c2)cc1 (stereo not drawn) | -2% | 62* | 122% | 144 | ? | ·
SMILES | HCV inhibitor | CHX counter | Pf growth 48h | Shiga toxin inh | HCMV antiviral | Pf growth 96h
CS(=O)(=O)/C(C#N)=C\c1cnc(S(=O)(=O)c2ccccc2)s1 | · | 31* | 30% | 36 | · | -8%
CCOC(=O)C1=C[C@]2(CC)CCCN3CCc4c(n1c1ccccc41)[C@@H]32 | -5%[8.37 µM] | 3 | 5.2µM* | 33 | -34 | 3.7µM*
Cc1ccc(NC(=O)CN2C(=O)C3C4C=CC(C4)C3C2=O)cc1S(=O)(=O)N(C)C (stereo not drawn) | 16% | 1 | 23% | -6 | -103* | -1%
Cc1cc(C)c2c(N)c(C(=O)Nc3cccc(C)c3C)sc2n1 | -12% | 12* | 2% | 8 | -33 | 26%
Cc1ccccc1NC(=O)c1c(C)nn(-c2ccccc2)c1Cl | -24% | 38* | 87% | 69* | ? | 66%
Fc1ccc(CSc2ncnc3ccccc23)cc1 | 3% | 11 | 25% | 16 | -68* | 11%
O=C1c2ccccc2C(=O)N1CCCCN(C(=O)c1cc([N+](=O)[O-])ccc1Cl)c1ccc(Cl)cc1 | -23% | -2 | ? | -12 | -30 | 1%
O=C(c1cc(COc2cccc(C(F)(F)F)c2)on1)N1C[C@H]2CC[C@H]1C2 | -21% | 30* | 18% | 80* | -13 | 36%
COC(=O)c1cnc(N)s1 | 1% | · | · | · | -20 | ·
Cc1ccc(NC(=O)N/C=C/c2ccccc2)cc1 | -28% | 24* | 89% | 42* | -12 | 70%
COc1ccc(CN=C2NN=C(c3ccc(Cl)cc3)CS2)cc1 | -1% | 21* | -17% | 52* | -28 | ?
CC(O)(c1ccc(F)c(F)c1)c1nc(-c2cc3ccccc3o2)cs1 (stereo not drawn) | · | · | · | · | -21 | ·
Cc1cccc(C(=O)N2CCCC(Nc3ccc(C)c(C)c3)C2)n1 (stereo not drawn) | 12% | 9 | 3% | -14 | -20 | ?
O=S(=O)(c1cnc[nH]1)N1CCc2ccccc21 | -1% | -4 | -12% | 21 | 45 | 8.3µM*
COc1cc(C(=O)Nc2nnc(S(=O)(=O)N(C)c3ccccc3)s2)cc(OC)c1OC | · | · | · | · | 34 | ·
CSCC(=O)NC1CCCc2c1cnn2-c1cc(F)cc(F)c1 (stereo not drawn) | -26% | 14* | 0% | 14 | 18 | ?
O=C(O)c1ccc2c(c1)C(=O)N([C@H](Cc1ccccc1)C(=O)O)C2=O | · | 0 | 6% | -2 | · | 13%
COc1ccc(-c2csc(N3C(=O)C4C5c6ccccc6C(c6ccccc65)C4C3=O)n2)cc1 (stereo not drawn) | 8% | -4 | 14% | -6 | -62* | i
